Inconclusive results are not listed. Active and inactive are the calls of the source. The calls were made as follows, unless noted: active = hit-call score of the fitted dose curve at least 0.9, where 1 is the maximum; inconclusive = response in the unintended direction; inactive = score below 0.9.

Test [1] can be described thus: Tanguay_ZF_120hpf_BRAI_legacy: (Legacy) Oregon State University Tanguay Lab 120 Hour Post-fertilization zebrafish Assay for Brain Malformation (AID 2283641). Summed up: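 Brain malformation in Tropical 5D zebrafish was recorded as a binary endpoint after static compound exposure from early development to 120 hpf at 28C. Activity was analysed against DMSO as negative control.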

A short description of test [2]: Tanguay_ZF_120hpf_PFIN_legacy: (Legacy) Oregon State University Tanguay Lab 120 Hour Post-fertilization zebrafish Assay for Pectoral Fin Malformation (AID 2283648).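 Also: each larva judged yes or no for fin defect by brightfield with dead larvae skipped.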 Summed up:
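Tropical 5D wild-type embryos, dechorionated with pronase at 4 hpf, were placed singly in wells at 6 hpf and statically exposed until 120 hpf at 28C, sealed and dark, with 0.64% (vol/vol) final DMSO; pectoral fin malformation scored present/absent.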

Test [3] can be described thus: Tanguay_ZF_120hpf_CFIN_legacy: (Legacy) Oregon State University Tanguay Lab 120 Hour Post-fertilization zebrafish Assay for Caudal Fin Malformation (AID 2283649). Summed up: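 Embryos were collected from Tropical 5D wild-type adults and dechorionated at 4 hpf. At 6 hpf each was exposed, one per well, at 0.64% DMSO and 28C. At 120 hpf fin morphology was scored; dead embryos were excluded.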

A short description of test [4]: Tanguay_ZF_120hpf_PIG_legacy: (Legacy) Oregon State University Tanguay Lab 120 Hour Post-fertilization zebrafish Assay for Pigmentation Malformation (AID 2283650). Put shortly: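 Tropical 5D wild-type zebrafish embryos, dechorionated with pronase at 4 hpf, were exposed singly from 6 hpf to 120 hpf statically at 28C in sealed, dark plates with 0.64% DMSO; pigmentation scored present/absent by brightfield microscopy, fitted against DMSO.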

A short description of test [5]: Tanguay_ZF_120hpf_SWIM_legacy: (Legacy) Oregon State University Tanguay Lab 120 Hour Post-fertilization zebrafish Assay for Swim Bladder Malformation (AID 2283654).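 Also: swim bladder malformation in each larva scored yes or no under brightfield.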 Summed up:
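Dechorionated Tropical 5D wild-type embryos, placed singly from 6 hpf, were statically exposed at 28C to 120 hpf with 0.64% DMSO final; swim bladder malformation was scored present/absent by brightfield microscopy, gain of signal relative to DMSO controls.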

Test [6] in a line: Tanguay_ZF_120hpf_TRUN_legacy: (Legacy) Oregon State University Tanguay Lab 120 Hour Post-fertilization zebrafish Assay for Truncated Body (AID 2283655). Summed up:
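5D wild-type larvae; pronase dechorionation; static exposure 6→120 hpf, 28C; DMSO 0.64% final; 5uM trimethyltin chloride positive control. Readout: presence/absence of truncated body, analyzed relative to DMSO.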

The nature of test [7]: Tanguay_ZF_120hpf_NC_legacy: (Legacy) Oregon State University Tanguay Lab 120 Hour Post-fertilization zebrafish Assay for Notochord and Tail Malformation (AID 2283656). Summed up:
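Dechorionated 5D zebrafish, 1/well from 6 hpf; static exposure to 120 hpf, 28C, sealed, dark; final DMSO 0.64% v/v. NC scored binary (present/absent); dead embryos not scored. Fit vs DMSO baseline, gain direction.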

Test [8] can be described thus: Tanguay_ZF_120hpf_TR_legacy: (Legacy) Oregon State University Tanguay Lab 120 Hour Post-fertilization zebrafish Assay for Touch Response (AID 2283667). Summed up:
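Tropical 5D wild-type zebrafish embryos were exposed statically in sealed, foil-covered plates at 28C until 120 hpf, with 0.64% (vol/vol) final DMSO. Touch response was scored as present or absent; embryos that died were not scored.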

The test system of test [9] is Thyroperoxidase (TPO), gene 54314. In words: CCTE_Simmons_AUR_rTPO: CCTE's Amplex UltraRed Assay for Thyroperoxidase (TPO) Inhibition, Simmons Lab (AID 2283662).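 Also: potency for loss of signal meaning inhibition of peroxidase activity.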 Put shortly: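 Rat thyroid microsomes (5 ug protein) with 25 uM Amplex UltraRed and 300 uM H2O2 in 200 mM phosphate buffer, 30 min at 37C in dark; fluorescence 544/590 nm. Eight concentrations, 5 nM–87.5 uM final, 0.5% DMSO, triplicate biological replicates.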

A short description of test [10]: CCTE_Simmons_CellTiterGLO_HEK293T: Viability Assessment in CCTE's Assays for Thyroperoxidase (TPO) Inhibition, Simmons Lab (AID 2283665).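 Also: cells exposed to compound for 24 h before readout; actives reduce ATP signal below DMSO vehicle meaning cytotoxicity.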 Summed up: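 Cytotoxicity counter-screen: human HEK293T cells in low-serum (1% FBS) medium receive test chemical, 5 nM to 87.5 uM final, for 24 h; ATP is quantified by luciferase luminescence.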
The nature of test [11]: CCTE_Padilla_ZF_144hpf_TERATOSCORE: (Legacy) CCTE's 144 Hour Post-fertilization zebrafish Assay Teratoscore, Padilla Lab (AID 2283679; active = hit-call score of the fitted dose curve at least 0.9, where 1 is the maximum; inactive = score below 0.9;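 as to AC50: zebrafish embryos with chorions exposed by immersion from 6-8 hpf to 5 dpf with daily renewal; teratogenicity score from eye scoring of death hatching and malformations at 144 hpf; higher score means more developmental defects relative to DMSO baseline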). Summed up:
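Larvae scored by eye at 144 hpf for death, hatching and malformations after a day in clean Hanks'. Before that, daily-renewed exposure at 80 uM (0.4% DMSO, 26C) from roughly 6-8 hpf through 5 dpf, 4 embryos per chemical.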

The nature of test [12]: Tanguay_ZF_120hpf_SOMI_legacy: (Legacy) Oregon State University Tanguay Lab 120 Hour Post-fertilization zebrafish Assay for Somite Malformation (AID 2283647). Put shortly: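 5D WT zebrafish; chorion removed 4 hpf; 1 embryo/well from 6 hpf; static exposure to 120 hpf, 28C, 0.64% DMSO final. Endpoint: somite malformation, binary, brightfield. Mortality excluded.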

For `COC(=O)CCCCC(=O)OC`, the outcome in [1], in [2], in test [3], in test [4], in test [5] and in test [6] was inactive. Further, the result in test [7] and in test [8] was inactive.
Turning to `Oc1cc2ccccc2c2ccccc12`, the concentration at half-maximal activity (AC50) in [1] was 36.2 µM (active); in test [2] it was 12.1 µM (active); in test [3], 36.5 µM (active); in test [4] it was 12.9 µM (active); in test [5], 10.3 µM (active); in test [6] it was 38.3 µM (active). Further, the AC50 in test [9] is 1.72 µM (active); in [10], 1.4 µM (active); in [8] it was 38.8 µM (active); in test [11], 4.98 µM (active). Further, the compound was called inactive in test [7].
On to `CC(C)(C)CC(C)(C)c1ccc(O)c(-n2nc3ccccc3n2)c1`, for which the call in test [1], in test [12], in test [2], in test [3], in [4] and in test [5] was inactive. In addition, the compound was classed as inactive in [6] and in test [8].
Turning to `CCCCCCCCCCCCN1CCCC1=O`, the result in test [1], in [2], in [4], in test [5], in test [7] and in test [8] was inactive. Further, the AC50 was 41 µM (active) in test [3]; 34.7 µM (active) in [6]; 17.4 µM (active) in test [9]; 14.9 µM (active) in [10]; 8.11 µM (active) in test [11].
As for `CCCOC(=O)c1ccc(O)cc1`, the AC50 was 41.4 µM (active) in test [1]; 33.3 µM (active) in test [12]; 45.8 µM (active) in test [2]; 75.8 µM (active) in test [3]; 49.1 µM (active) in test [4]; 10.6 µM (active) in [5]. Moreover, the values for the AC50 in test [6], in test [8] and in test [11] were 32.9 µM (active), 41.5 µM (active) and 14.9 µM (active), respectively. Further, in test [7], the call was inactive.
Consider `CCCCCCCCOC(=O)CCCCCCCCC(=O)OCCCCCCCC`, for which the call in [1], in [12], in [2], in [3], in test [4] and in test [5] was inactive. The call in test [6], in [7], in test [8] and in test [11] was inactive.
Consider `CC[C@H](c1ccc(O)cc1)[C@@H](CC)c1ccc(O)cc1`, for which the call in [1], in test [12], in test [2], in test [3], in test [4] and in test [6] was inactive. In addition, the result in test [7] and in test [8] was inactive. The half-maximal activity concentration (AC50) in test [9] is 4.36 µM (active); in test [10], 2.25 µM (active); in [11], 14.9 µM (active).
As for `CCCCCCCC(=O)O`, the outcome in [1], in [2], in test [3], in test [4], in [5] and in test [6] was inactive. For the same compound, the compound was called inactive in [7] and in test [8].

Values taken from PubChem BioAssay (EPA / NIEHS).
